Bioassay records: PubChem BioAssay, National Center for Advancing Translational Sciences (NCATS)
The entries come from a sample that favours hits as a whole.
Lassa entry inh – inhibitors of Lassa virus binding or cell entry; Lassa virus pseudotype entry inhibition, cell reporter; Potency, µM (top dose mostly 37.9 µM), actives largely listed as inhibitors; hit rate 1.2% among 300,000; calls by dose curve; tested in HEK293 cells; note: nearly all actives have a fitted effect of over 50% in size
Marburg entry inh – Marburg virus entry inhibition; Potency, µM (top dose mostly 37.8 µM), actives largely listed as inhibitors; Marburg virus pseudotyped entry inhibition, cell reporter; hit rate 1.8% among 300,000; calls by dose curve; tested in HEK293 cells
Cycloheximide cs – counter-screen hit for Shiga toxin inhibitors, cycloheximide; cell reporter, cycloheximide protein synthesis inhibition counterscreen; max response, %; hit rate 12% among 300,000; AID 2314; in the data active = max response mostly above about 13%, no sharp cut-off; inactive = mostly below about 14%; note: read at 38.3 µM for the half of the compounds with a filed dose
Shiga toxin inh – inhibitors of Shiga toxin in Vero cells; hit rate 9.2% among 290,000; Vero cells, Shiga toxin protein synthesis inhibition reporter; AID 2315; inhibition, % at 38.7 µM; in the data active = inhibition mostly above about 28%, no sharp cut-off; inactive = mostly below about 43%
VACV Venus inh – inhibitors of vaccinia virus (Venus reporter); Potency, µM (titrated, usually from 36.5 µM), most hits filed as inhibitors; hit rate 0.46% among 330,000; Vaccinia virus Venus reporter expression, fluorescence; calls by dose curve; tested in A549 cells; note: nearly all actives have a fitted effect of over 30% in size
Vaccinia mCherry – vaccinia inhibition (mCherry reporter); Vaccinia virus mCherry reporter infection, fluorescence; Potency, µM (doses to about 36.5 µM), usual class: inhibitors; hit rate 0.63% among 310,000; AID 720579; calls by dose curve; tested in A549 cells; note: nearly all actives have a fitted effect of over 35% in size
A number is an active result; . = inactive; ? = inconclusive; / = not tested or not shown; [ ] = remark or other dose.

SMILES	Lassa entry inh	Marburg entry inh	Cycloheximide cs	Shiga toxin inh	VACV Venus inh	Vaccinia mCherry
COc1ccc(C(=O)Nc2ccc(-n3nncc3-c3ccc(OC)c(OC)c3)cc2)cc1	?	/	/	/	.	.
Cc1ccc(OC(=O)c2ccccc2)cc1C	?	.	/	/	.	.
Cc1ccccc1C(=O)c1cccn1CC(=O)NCc1ccc2c(c1)OCO2	.	.	22.9	.	/	/
Cc1ccc(-n2nnc(-c3cccnc3)n2)cc1	/	/	/	/	.	.
O=C(N=C1c2ccccc2CN1c1ccc(F)cc1)c1ccc(Cl)nc1	.	.	24	.	.	.
Cc1nc(NC(C)c2ccccc2)sc1C(=O)Nc1ccccc1 (centres undefined)	?	.	.	.	/	/
Cc1nn(-c2ccccc2)c(Cl)c1C(=O)NCC(C)c1ccccc1 (centres undefined)	?	?	43	74	.	.
Cc1cc(Oc2ccc(=O)[nH]n2)nc(Cl)n1	/	/	34.8	47.3	/	/
O=C(O)c1cccc(CSc2ncn[nH]2)c1	/	/	7.6	.	/	/
Cc1ccn2c(C(=O)N/N=C\c3cccs3)c(C)nc2c1	.	.	16.2	.	.	.
N#CN=c1snc(-c2ccccc2)n1-c1ccc(Br)cc1	/	/	/	/	?	3.2µM
O=[N+]([O-])c1cccc(NN=Nc2ccccc2)c1	/	/	29	40	/	/
COc1ccc(Cc2nnc(NC(=O)c3ccccc3F)s2)cc1	?	?	19.6	85.5	.	.
Fc1ccc(-c2nc3c(Cl)cc(C(F)(F)F)cn3c2Cc2ccccc2)cc1	/	/	/	/	.	.
C=CCOc1ccc(/C=N/O)cc1Cl	.	?	20	50	.	.
Cc1cccc(C)c1NC(=O)c1ccc(-c2ccc(Cl)cc2Cl)o1	?	10µM	.	.	.	.
O=c1[nH]c2ccccc2c2ccccc12	.	?	.	.	.	.
O=C(c1ccc(-c2ccccc2)cc1)N1CCCC1	.	.	.	.	.	.
CC(C)NC(=O)N(C)C[C@H]1Oc2c(NC(=O)Nc3ccccc3)cccc2C(=O)N([C@H](C)CO)C[C@@H]1C	/	/	/	/	.	.
COc1cc(NC(=O)CSc2ncnc3sc4c(c23)CCCC4)c(C(=O)O)cc1OC	.	.	.	.	.	.
Cc1cccc(N=Cc2c(O)n(C)c(=O)n(C)c2=O)c1	.	.	.	25	.	.
COc1cccc(-n2nnc3c(=O)n(Cc4ccccc4F)cnc32)c1	?	.	.	.	.	.
CCC(NC(=O)c1ccccc1NC(=O)C(C)(C)C)C(=O)N1CCCC1 (centres undefined)	.	.	.	.	.	.
Cc1nn(CC(=O)Nc2ccccn2)c(=O)c2ccccc12	.	.	.	.	.	.
COc1ccc(-c2ccc(CCC(=O)O)n2NC(=O)c2cccs2)cc1	.	?	22	.	.	/
SMILES	Lassa entry inh	Marburg entry inh	Cycloheximide cs	Shiga toxin inh	VACV Venus inh	Vaccinia mCherry
CC(=O)Nc1ccc(NC(=O)Nc2ccccc2C)cc1	/	/	.	.	/	/
CCCCN1CC(=O)N2[C@H]3c4ccc(OC)cc4OC[C@@H]3[C@H](c3ccccc3)[C@]2(C)C1=O	/	/	/	/	.	.
Oc1[nH]c(N=C2N=c3ccccc3=N2)c2ccccc12	?	?	35	60	.	.
C=CCNC(=O)C1CCN(c2nc(C)cc(-c3ccccc3)n2)CC1	?	.	36	132	.	.
O=C(CNc1cccc(F)c1)N1CCc2ccccc2C1	/	/	62	126	/	/
COc1ccccc1C(=O)Nc1ccncc1	.	.	.	/	.	.
Fc1ccc(/C=N/NC(=S)Nc2cccnc2)cc1	.	.	27	.	/	/
O=C(Nc1ccc2c(c1)OCO2)N1CCN(c2ncccn2)CC1	?	?	35.1	83.5	/	/
Cc1cccc(-n2c3nc(=O)[nH]c(=O)c-3cc3ccc(Cl)cc32)c1C	.	?	/	/	.	.
OC(CN1CCNCC1)Cn1c2ccccc2c2ccccc21 (centres undefined)	/	/	.	.	/	/
O=C1C2C=CC=CC2=NC(=S)N1CCN1CCC(=C(c2ccc(F)cc2)c2ccc(F)cc2)CC1 (centres undefined)	.	?	/	/	/	/
Cn1c(NCc2cccc(Br)c2)nc2ccccc21	.	?	13.0	25.7	/	/
CCc1ccc(NC(=O)CSc2nnc(-c3ccccc3)n2C)cc1	/	/	/	/	.	.
C/C(=N\Nc1ccc(F)cc1F)c1ccc(F)cc1	/	.	.	.	/	/
CCCN1C(=O)C(Cc2nc3ccccc3c(=O)n2-c2cccc(C)c2)c2ccccc21 (centres undefined)	.	.	/	/	.	.
O=C(NC(=S)Nc1ccccn1)c1ccc([N+](=O)[O-])cc1	.	?	51	199	.	.
CCC(=O)c1ccc(OCC(=O)OCC(=O)c2cc(C)n(C3CC3)c2C)cc1	.	.	/	/	.	.
FC(F)(F)c1nc2ccccc2nc1N/N=C\c1ccccc1	.	.	18.7	93.6	.	/
C=CCn1c(SCC(=O)NC2CCS(=O)(=O)C2)nnc1-c1ccc(Cl)cc1 (centres undefined)	.	.	/	/	.	.
C=CCN1CCN(C(=O)CSc2ccccc2)CC1	/	/	34	32	/	/
Cc1ccc2nc(-c3ccncc3)[nH]c2c1	.	?	47	83	.	.
COc1cccc(/C=C/c2ccccn2)c1O	/	/	50	110	.	?
Cc1cccc(NC(=O)c2ccc3c(Cl)c4c(nc3c2)CCCC4)n1	/	/	.	.	.	.
COc1cccc(NC(=O)/C=C/c2ccccc2[N+](=O)[O-])c1	?	.	61	74	.	.
CN(C)c1ccc(NC(=O)CSc2nnc(C3CCCCC3)n2N)cc1	.	.	24	31	.	?
SMILES	Lassa entry inh	Marburg entry inh	Cycloheximide cs	Shiga toxin inh	VACV Venus inh	Vaccinia mCherry
CCCC(=O)Nc1cc(C)c(O)c(-c2nc3ncccc3o2)c1	.	.	/	/	.	.
O=C(Nc1ccccc1-c1nc2ccccc2s1)c1ccc(F)cc1	?	.	/	/	.	.
C=CCC[C@H](Cc1ccc(F)cc1)C(=O)OC[C@H](Cc1c[nH]c2ccccc12)NC(=O)[C@@H](CC=C)CC(=O)N[C@H](CO)Cc1ccccc1	/	/	/	/	11µM	.
O=C(CC12CC3CC(CC(Br)(C3)C1)C2)NC1CCCC1	.	.	.	.	.	.
CC(C)(C)c1ccc(OCCn2c(CCNC(=O)C3CCCCC3)nc3ccccc32)cc1	/	/	/	/	?	.
CC(C)(C)c1ccc(OCCNC(=O)Cc2ccc(F)cc2)cc1	?	?	.	.	.	.
Cn1cc(S(=O)(=O)N2CCOCC2)cc1C(=O)Nc1ccc(Cl)cc1	/	/	.	39	.	.
Cc1c(C(=O)/C=C/c2ccccc2F)c2cc(O)ccc2n1C	/	/	/	/	.	?
NCC(=O)O	/	/	.	.	/	/
CCOC(=O)C1CCN(C2=NC(=O)/C(=C/c3ccc(Cl)cc3)S2)CC1	.	.	.	.	.	.
CC(=O)Oc1cccc(N2C(=O)C3C4C=CC(C4=C(C)C)C3C2=O)c1 (centres undefined)	.	.	.	.	/	/
Cc1cc(=O)[nH]c2nnc(SCc3ccc(Cl)cc3)n12	.	/	/	/	.	.
N=c1n(CCN2CCCCC2)c2ccccc2n1CC(=O)c1ccc(Cl)c(Cl)c1	.	8.9µM	.	.	.	.
